Test results from PubChem BioAssay (Tox21).
Records with an inconclusive call do not appear. Active and inactive are the calls of the source. Unless noted, calls follow the shape of the dose curve; as a rule, active = well fitted curve in the direction sought with a large enough effect in the repeat runs; inconclusive = weak or mixed curves; inactive = no such curve, though single readings can be large; an effect the other way counts as inactive or inconclusive.

How the values were obtained:
[1] = qHTS assay to identify small molecule agonists of the estrogen receptor alpha (ER-alpha) signaling pathway in the presence of an antagonist - cell viability counter screen (AID 1259386);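 also: cells exposed to compounds for 22 h at 37 °C before the viability read; nearly all actives have a fitted effect of over 30% in size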; also: potency is read from the fitted curve at half-maximal effect; as to activity change, negative = cytotoxicity: series mostly up to about 92 µM
In short: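 Viability counter screen using VM7Luc4E2 (full-length ER-alpha, four ERE-luciferase). The cells were treated with compounds alongside ICI-182,780 10.0nM for 22hr, and live-cell protease fluorescence was quantified with CellTiter-Fluor.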

[2] = biological target: Progesterone receptor (Homo sapiens) (UniProt P06401); assay: qHTS assay to identify small molecule agonists of the progesterone receptor (PR) signaling pathway (AID 1346784; calls by dose curve; also: nearly all actives have a fitted effect of over 30% in size)
Chain of Progesterone receptor (Homo sapiens) (P06401 whole entry, looked up): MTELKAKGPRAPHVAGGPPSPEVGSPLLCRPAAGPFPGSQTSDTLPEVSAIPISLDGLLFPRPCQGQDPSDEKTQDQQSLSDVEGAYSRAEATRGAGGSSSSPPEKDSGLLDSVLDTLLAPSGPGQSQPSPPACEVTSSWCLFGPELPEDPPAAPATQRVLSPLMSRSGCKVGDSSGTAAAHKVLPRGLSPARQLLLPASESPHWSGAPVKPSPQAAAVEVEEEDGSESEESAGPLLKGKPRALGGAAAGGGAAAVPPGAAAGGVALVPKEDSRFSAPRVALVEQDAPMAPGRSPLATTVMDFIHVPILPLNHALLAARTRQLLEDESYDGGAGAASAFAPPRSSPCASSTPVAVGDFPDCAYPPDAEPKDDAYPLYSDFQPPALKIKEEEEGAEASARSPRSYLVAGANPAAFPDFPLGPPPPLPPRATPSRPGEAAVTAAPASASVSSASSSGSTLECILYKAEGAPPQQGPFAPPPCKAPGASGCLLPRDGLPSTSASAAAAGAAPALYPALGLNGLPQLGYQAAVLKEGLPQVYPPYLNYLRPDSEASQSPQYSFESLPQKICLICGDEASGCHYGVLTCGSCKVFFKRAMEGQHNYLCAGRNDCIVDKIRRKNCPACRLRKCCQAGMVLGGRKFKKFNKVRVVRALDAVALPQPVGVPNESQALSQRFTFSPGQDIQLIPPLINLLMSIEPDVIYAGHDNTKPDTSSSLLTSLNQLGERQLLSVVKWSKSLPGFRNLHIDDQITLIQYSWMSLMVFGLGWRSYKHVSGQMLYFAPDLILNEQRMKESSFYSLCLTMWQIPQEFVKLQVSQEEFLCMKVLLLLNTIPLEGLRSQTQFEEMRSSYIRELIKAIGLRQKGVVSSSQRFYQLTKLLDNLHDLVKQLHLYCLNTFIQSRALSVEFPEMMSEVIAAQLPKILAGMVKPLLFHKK
In short: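 Fluorescence from LiveBLAzer B/G FRET substrate cleavage (2 hr, RT) reported PR activation in PR-UAS-bla HEK 293T cells treated 16 hr at 37C/5% CO2 with compounds; medium contained 2% charcoal-stripped FBS.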

[3] = biological target: Progesterone receptor (Homo sapiens) (UniProt P06401); assay: qHTS assay to identify small molecule antagonists of the progesterone receptor (PR) signaling pathway (AID 1346795; active = well fitted inhibition curve with a large enough effect in the signal ratio in the repeat runs, not every such curve was filed as active; the % refers to the signal ratio; also: potency is read from the fitted curve at half-maximal effect)
In short: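 Fluorescence intensity measured 2 hr after adding beta-lactamase FRET substrate to PR-UAS-bla HEK293T cells that had been co-treated 16 hr with compound and 1 nM R5020 (final concentration) in 2% charcoal-stripped FBS.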

[4] = qHTS assay to identify small molecule antagonists of the TGF-beta/Smad signaling pathway - cell viability counter screen (AID 1346824); also: nearly all actives have a fitted effect of over 50% in size; also: potency is read from the fitted curve at half-maximal effect
In short: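 SBE-bla HEK 293T cells were plated overnight at 37 C, then given compounds in DMSO plus TGF-beta1 (added as 0.25 ng/mL solution) for 5 hr. After the bla read, CellTiter-Glo was added to the same wells and luminescence read after 30 min at room temperature.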

[5] = qHTS assay to identify small molecule agonists of the TGF-beta/Smad signaling pathway - cell viability counter screen (AID 1346829); also: nearly all actives have a fitted effect of over 45% in size; also: potency is read from the fitted curve at half-maximal effect; as to activity change, negative = cytotoxicity: top concentration of the series differs between compounds
In short: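 SBE-bla HEK 293T cells plated overnight, compound exposure 5 hr at 37 C. Viability read in the same wells by CellTiter-Glo luminescence after 30 min at room temperature, following the beta-lactamase read.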

[6] = qHTS assay to identify small molecule agonists of the TGF-beta/Smad signaling pathway (AID 1346859; active = well fitted activation curve with a large enough effect in the signal ratio in the repeat runs, not every such curve was filed as active; the % refers to the signal ratio; also: series mostly up to about 77 µM)
In short: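 After overnight seeding, SBE-bla HEK 293T cells are dosed with compounds in DMSO and kept 5 hr at 37 C, 5% CO2. LiveBLAzer-type FRET substrate is then applied for 2 hr at room temperature.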

[7] = biological target: Thyrotropin-releasing hormone receptor (Homo sapiens) (UniProt P34981); assay: qHTS assay to identify small molecule antagonists of the thyrotropin-releasing hormone receptor (TRHR) signaling pathway (AID 1346877; active = well fitted inhibition curve with a large enough effect in the repeat runs, not every such curve was filed as active; also: series mostly up to about 51 µM)
Chain of Thyrotropin-releasing hormone receptor (Homo sapiens) (P34981 whole entry, looked up): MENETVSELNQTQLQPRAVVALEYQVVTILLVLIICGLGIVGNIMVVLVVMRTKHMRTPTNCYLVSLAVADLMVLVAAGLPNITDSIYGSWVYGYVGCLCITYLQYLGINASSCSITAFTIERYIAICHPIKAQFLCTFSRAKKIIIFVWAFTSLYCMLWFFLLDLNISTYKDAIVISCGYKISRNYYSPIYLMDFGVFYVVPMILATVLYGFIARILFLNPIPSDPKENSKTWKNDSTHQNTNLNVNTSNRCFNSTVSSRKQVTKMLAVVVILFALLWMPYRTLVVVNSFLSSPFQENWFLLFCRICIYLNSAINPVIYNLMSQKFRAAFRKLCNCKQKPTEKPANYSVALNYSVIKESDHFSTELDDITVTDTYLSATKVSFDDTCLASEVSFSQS
In short: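 Following an 18 h incubation at 37 °C and a 2 h calcium dye load, TRHR-HEK293 cells were exposed to compound (5 min, room temperature) and challenged with TRH, 1 nM final.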

[8] = biological target: Thyrotropin-releasing hormone receptor (Homo sapiens) (UniProt P34981); assay: qHTS assay to identify small molecule agonists of the thyrotropin-releasing hormone receptor (TRHR) signaling pathway (AID 1346891; calls by dose curve;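 also: HEK293 cells expressing TRHR with calcium dye readout; series mostly up to about 58 µM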)
In short: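 Compounds were tested as agonists at 15 concentrations, in triplicate, on TRHR-Hek293 cells; calcium-sensitive dye fluorescence was recorded for 3 min following addition.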

[9] = qHTS assay to identify small molecule agonists of the progesterone receptor (PR) signaling pathway - cell viability counter screen (AID 1346799; calls by dose curve; also: nearly all actives have a fitted effect of over 45% in size; also: potency is read from the fitted curve at half-maximal effect)
In short: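 In parallel with the beta-lactamase readout, cytotoxicity toward PR-UAS-bla HEK293T cells was measured by CellTiter-Glo luminescence following 16 hr compound incubation in 2% charcoal-stripped FBS medium.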

[10] = qHTS assay to identify small molecule antagonists of the progesterone receptor (PR) signaling pathway - cell viability counter screen (AID 1346798); also: nearly all actives have a fitted effect of over 50% in size; also: potency is read from the fitted curve at half-maximal effect; as to activity change, negative = cytotoxicity: series mostly up to about 92 µM
In short: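 CellTiter-Glo luminescence; PR-UAS-bla HEK293T, 3,000 cells/well; compound + R5020, 16 hr, 37C/5% CO2; 30 min RT before read.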
% is scaled to controls: 0 for no effect and ±100 for the full control effect.

Cc1cc(O)c(Cl)c(C)c1Cl
inactive: Potency [1] | Potency [2] | Potency [3] | Potency [4] | Potency [5] | Potency [6] | Potency [7] | Potency [8]

COc1cc(-c2nc(NC(=O)c3cc4cc(C)cc(C)c4n3CC(=O)O)sc2CCC2CCCCC2)c(OC)cc1Cl
inactive: Potency [1] | Potency [2]
active: Potency [3] 12.5 µM | Potency [9] 11.2 µM | Potency [5] 28.3 µM

NNC(=O)c1cccc(C(=O)NN)c1
inactive: Potency [1] | Potency [2] | Potency [3] | Potency [9] | Potency [4] | Potency [5] | Potency [6] | Potency [7] | Potency [8]

COc1cc(/C=C/C(=O)O[C@H]2CC[C@]34C[C@]35CC[C@]3(C)[C@@H]([C@H](C)CCC=C(C)C)CC[C@@]3(C)[C@@H]5CC[C@H]4C2(C)C)ccc1O
inactive: Potency [1] | Potency [2] | Potency [3] | Potency [10] | Potency [4] | Potency [6] | Potency [7] | Potency [8]

O=c1cccccc1O
inactive: Potency [1] | Potency [2] | Potency [3] | Potency [10] | Potency [4] | Potency [5] | Potency [6] | Potency [8]

COc1c(C)c2c(c(O)c1C/C=C(\C)CCC(=O)O)C(=O)OC2
inactive: Potency [1] | Potency [2] | Potency [4] | Potency [5] | Potency [7] | Potency [8]
active: Potency [10] 0.119 µM

CCCCCCCCS(=O)C(C)Cc1ccc2c(c1)OCO2 (configuration not stated)
active: Potency [3] 44.1 µM
inactive: Potency [1] | Potency [2] | Potency [4] | Potency [5] | Potency [6] | Potency [8]

Oc1c(Cl)cc(Cl)c2cccnc12
inactive: Potency [1] | Potency [2] | Potency [4] | Potency [5] | Potency [7] | Potency [8]
active: Potency [3] 0.841 µM

N=C1C=CC(=C(c2ccc(N)cc2)c2ccc(N)cc2)C=C1
active: Potency [1] 24.3 µM
inactive: Potency [2] | Potency [3] | Potency [5] | Potency [6] | Potency [7] | Potency [8]

CC(C)c1ccc2c(c1)CC[C@H]1[C@](C)(CN)CCC[C@]21C
inactive: Potency [1] | Potency [2] | Potency [3] | Potency [4] | Potency [6]

CN(C)[C@@H]1C(=O)C(C(N)=O)=C(O)[C@@]2(O)C(=O)C3=C(O)c4c(O)cccc4C[C@H]3C[C@@H]12
inactive: Potency [1] | Potency [2] | Potency [10] | Potency [4] | Potency [5] | Potency [7] | Potency [8]

CC(C)(C)CC(C)(C)c1ccc(OCCOCC[N+](C)(C)Cc2ccccc2)cc1
active: Potency [1] 61.1 µM | Potency [10] 54.4 µM | Potency [9] 48.5 µM | Potency [4] 48.9 µM | Potency [5] 43.6 µM
inactive: Potency [2] | Potency [6]

CCC(Cl)C(Cl)C(Cl)CC(Cl)C(Cl)C(C)Cl (configuration not stated)
inactive: Potency [1] | Potency [2] | Potency [6] | Potency [7] | Potency [8]
active: Potency [3] 17.2 µM

O=c1[nH]sc2cc(Cl)ccc12
inactive: Potency [1] | Potency [2] | Potency [4] | Potency [5] | Potency [6] | Potency [7] | Potency [8]

Cn1cc(C(=O)[C@@H]2CCc3nc[nH]c3C2)c2ccccc21
inactive: Potency [1] | Potency [2] | Potency [4] | Potency [6] | Potency [7] | Potency [8]
active: Potency [10] 23.7 µM

Cc1cc2c(cc1C(F)(F)F)N(C(=O)Nc1ccc(Oc3cccnc3C)nc1)CC2
inactive: Potency [1] | Potency [2] | Potency [9] | Potency [5]

O=C(OCC1CO1)C1CCCCC1C(=O)OCC1CO1 (configuration not stated)
inactive: Potency [1] | Potency [2] | Potency [10] | Potency [4] | Potency [5]

CCCCCCCCn1sc(Cl)c(Cl)c1=O
active: Potency [4] 21.9 µM | Potency [5] 34.7 µM
inactive: Potency [1] | Potency [2] | Potency [10] | Potency [8]

[O-][n+]1ccccc1SSc1cccc[n+]1[O-]
active: Potency [1] 8.2 µM | Potency [10] 0.116 µM | Potency [9] 0.116 µM
inactive: activation [2] -12.3% [at 19 µM] | viability change, negative = cytotoxic [4] -6.42% [at 15.8 µM] | activation [6] -0.0146% [at 15.8 µM] | activity, negative = inhibition [7] -2.61% [at 10.5 µM] | activation [8] 5.02% [at 11.8 µM]

CC(C)(C)c1ccc(C(=O)CCCN2CCC(OC(c3ccccc3)c3ccccc3)CC2)cc1
active: Potency [4] 21.3 µM | Potency [5] 23.9 µM
inactive: Potency [1] | Potency [2]

Oc1cccc2cc3cccc(O)c3c(O)c12
inactive: Potency [1] | Potency [2] | Potency [10] | Potency [4] | Potency [5] | Potency [6]

Fc1ccc([C@@H]2CCNC[C@H]2COc2ccc3c(c2)OCO3)cc1
inactive: Potency [1] | Potency [2] | Potency [4] | Potency [5] | Potency [6] | Potency [7] | Potency [8]

CN(C)c1ccc(SC#N)cc1
inactive: Potency [1] | Potency [2] | Potency [9] | Potency [4] | Potency [5] | Potency [6] | Potency [7] | Potency [8]

CCCCCCCCCCn1cc[n+](CCCCCCCCCC)c1C
inactive: Potency [2] | Potency [6] | Potency [7] | Potency [8]
active: Potency [1] 30.7 µM | Potency [10] 21.7 µM | Potency [9] 30.7 µM | Potency [4] 24.6 µM

CCCCN1C(=O)[C@@H]([C@H](O)C2CCCCC2)NC(=O)C12CCN(Cc1ccc(Oc3ccc(C(=O)O)cc3)cc1)CC2
inactive: Potency [1] | Potency [2] | Potency [10] | Potency [4] | Potency [7] | Potency [8]

O=C(OC[C@H]1O[C@@H](OC(=O)c2cc(O)c(O)c(OC(=O)c3cc(O)c(O)c(O)c3)c2)[C@H](OC(=O)c2cc(O)c(O)c(OC(=O)c3cc(O)c(O)c(O)c3)c2)[C@@H](OC(=O)c2cc(O)c(O)c(OC(=O)c3cc(O)c(O)c(O)c3)c2)[C@@H]1OC(=O)c1cc(O)c(O)c(OC(=O)c2cc(O)c(O)c(O)c2)c1)c1cc(O)c(O)c(OC(=O)c2cc(O)c(O)c(O)c2)c1
inactive: activation [2] 2.55% [at 19 µM] | activity change, negative = cytotoxicity [10] -7.91% [at 18.9 µM] | activity change, negative = cytotoxicity [9] 9.14% [at 19 µM] | viability change, negative = cytotoxic [4] 3.78% [at 15.8 µM] | activity change, negative = cytotoxicity [5] 7.05% [at 15.8 µM] | activation [6] -3.84% [at 15.8 µM] | activity, negative = inhibition [7] 4.26% [at 10.5 µM] | activation [8] 0.113% [at 11.8 µM]
active: Potency [1] 18.5 µM

NNc1nc(-c2ccccc2)cs1
inactive: Potency [2] | Potency [4] | Potency [7] | Potency [8]
active: Potency [1] 56 µM | Potency [3] 19.9 µM
